Laboratory results: PubChem BioAssay (Tox21)
Records with an inconclusive call do not appear. Activity calls are given as the source filed them. Unless noted, the call rests on the fitted dose curve; in most records, active means well fitted curve in the direction sought with a large enough effect in the repeat runs; inconclusive means weak or mixed curves; inactive means no such curve, though single readings can be large; an effect the other way counts as inactive or inconclusive.

Key:
[1] = qHTS assay for small molecule agonists of the p53 signaling pathway (AID 651631; calls by dose curve; further: nearly all actives have a fitted effect of over 15% in size)
Method in brief: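 HCT-116 cells carrying a beta-lactamase reporter under p53 response elements were dosed with compound for 16 h at 37 °C. LiveBLAzer B/G FRET substrate was then added for 2 h at room temperature, and fluorescence intensity was read to detect pathway agonism.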

[2] = qHTS assay for small molecules that induce genotoxicity in human embryonic kidney cells expressing luciferase-tagged ATAD5 (AID 651632); further: nearly all actives have a fitted effect of over 15% in size
Method in brief: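 Concentration-response screen for ATAD5 upregulation in HEK293T luciferase reporter cells; 16 hr treatment at 37C, then luminescence after 30 min with Amplite at room temperature.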

[3] = qHTS assay for small molecule agonists of the p53 signaling pathway - cell viability (AID 651633; calls by dose curve;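 further: p53RE-bla HCT reporter cells with a stable beta-lactamase p53 reporter; series mostly up to about 83 µM; nearly all actives have a fitted effect of over 30% in size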)
Method in brief: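 p53RE-bla cells, seeded at 4,000 per well and rested 5 h at 37 C/5% CO2, received compounds in DMSO for 16 h at 37 C. CellTiter-Glo was then added, and luminescence was read after 30 min at room temperature to gauge cytotoxicity.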

[4] = qHTS assay for small molecules that induce genotoxicity in human embryonic kidney cells expressing luciferase-tagged ATAD5 - cell viability (AID 651634; calls by dose curve; further: nearly all actives have a fitted effect of over 25% in size)
Method in brief: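 15.5 hr compound or vehicle exposure of HEK293T cells expressing luciferase-tagged ATAD5 at 37C; live-cell protease activity is read by fluorescence after 30 min of CellTiter-Fluor.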

[5] = qHTS assay for small molecule disruptors of the mitochondrial membrane potential - cell viability (AID 720634; calls by dose curve;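 further: human HepG2 liver cancer cells; series mostly up to about 83 µM; nearly all actives have a fitted effect of over 20% in size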)
Method in brief: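 In this qHTS format, HepG2 cells plated overnight were pinned with compound, incubated 1 hr, and assayed for ATP luminescence with CellTiter-Glo after m-MPI dye addition.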

[6] = qHTS assay for small molecule disruptors of the mitochondrial membrane potential (AID 720635)
Method in brief: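 HepG2 cells (2,000/well) attached overnight at 37C, then took compound for 1 hr at 37C, 5% CO2. Mito-MPS dye was added for 30 min; fluorescence was read at 490/535 nm (monomers) and 540/590 nm (aggregates).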

[7] = qHTS assay to test for compound auto fluorescence at 590 nm (red) in HepG2 cells (AID 720674)
Method in brief: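 Rose Bengal sodium served as the red fluorophore standard. HepG2 monolayers (overnight attachment, MEM with 10% FBS) were exposed to test compounds for 1 hr at 37 C and read at Ex 540/Em 590 nm.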

[8] = qHTS assay to test for compound auto fluorescence at 535 nm (green) in HepG2 cells (AID 720675)
[9] = qHTS assay to test for compound auto fluorescence at 460 nm (blue) in HEK293 cells (AID 720678)
Method in brief: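 HEK293 cells (2,000 per well, medium with 10% dialyzed FBS) attached for 4-5 hr at 37C, then received compound and stood overnight at 37C, 5% CO2. Blue fluorescence was read at Ex/Em 405/460 nm and expressed relative to triamterene.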

[10] = qHTS assay to test for compound auto fluorescence at 590 nm (red) in HEK293 cells (AID 720679)
Method in brief: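 HEK293 cells (2,000/well, medium with 10% dialyzed FBS) attached for 4-5 hr at 37C, received 23 nL compound and were incubated overnight at 37C, 5% CO2. Red fluorescence was then read at 540/590nm Ex/Em, referenced to Rose Bengal sodium.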

[11] = qHTS assay to test for compound auto fluorescence at 535 nm (green) in HEK293 cells (AID 720680)
[12] = qHTS assay to test for compound auto fluorescence at 460 nm (blue) in HEK293 cell free culture (AID 720681)
Method in brief: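 Test compounds were pinned into cell-free culture medium (DMEM with 10% FBS) and fluorescence was read directly at Ex/Em 405/460 nm. Signals were expressed as fluorescence equivalents of triamterene, with DMSO vehicle as control.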

[13] = qHTS assay to test for compound auto fluorescence at 535 nm (green) in HEK293 cell free culture (AID 720682)
Method in brief: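 Green-label autofluorescence (485 nm excitation, 535 nm emission) measured on compound added to cell-free culture medium (DMEM, 10% FBS). Output is expressed relative to fluorescein.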

[14] = qHTS assay to test for compound auto fluorescence at 590 nm (red) in HEK293 cell free culture (AID 720683)
Method in brief: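 Tox21 10K library compounds were pinned into cell-free DMEM with 10% FBS and fluorescence was read at excitation 540 nm. Activity is expressed as Rose Bengal sodium equivalency.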

[15] = qHTS assay to test for compound auto fluorescence at 590 nm (red) in HepG2 cell free culture (AID 720684)
Method in brief: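 Readout: intrinsic compound fluorescence at 590 nm emission after 540 nm excitation, scaled to Rose Bengal sodium. Matrix was cell-free MEM with 10% FBS; DMSO vehicle wells served as control.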

[16] = qHTS assay to test for compound auto fluorescence at 460 nm (blue) in HepG2 cell free culture (AID 720685)
Method in brief: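 Cell-free plates of MEM plus 10% FBS received 23 nL compound or DMSO vehicle; blue-channel (405/460 nm) intensity scored against triamterene as reference fluorophore.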

[17] = qHTS assay to test for compound auto fluorescence at 535 nm (green) in HepG2 cell free culture (AID 720686)
[18] = qHTS assay to test for compound auto fluorescence at 460 nm (blue) in HepG2 cells (AID 720687)
Method in brief: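 Cells (2,000/well in MEM with 10% FBS) attached overnight at 37 C, then were exposed to compound or DMSO for 1 hr at 37 C, 5% CO2. Fluorescence read at Ex/Em 405/460 nm, expressed as triamterene-equivalent signal.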

[19] = biological target: Glucocorticoid receptor (Homo sapiens) (UniProt P04150); test: qHTS assay to identify small molecule agonists of the glucocorticoid receptor (GR) signaling pathway (AID 720691; active means well fitted activation curve with a large enough effect in the signal ratio in the repeat runs, not every such curve was filed as active; the % refers to the signal ratio)
Chain of Glucocorticoid receptor (Homo sapiens) (P04150 whole entry, looked up): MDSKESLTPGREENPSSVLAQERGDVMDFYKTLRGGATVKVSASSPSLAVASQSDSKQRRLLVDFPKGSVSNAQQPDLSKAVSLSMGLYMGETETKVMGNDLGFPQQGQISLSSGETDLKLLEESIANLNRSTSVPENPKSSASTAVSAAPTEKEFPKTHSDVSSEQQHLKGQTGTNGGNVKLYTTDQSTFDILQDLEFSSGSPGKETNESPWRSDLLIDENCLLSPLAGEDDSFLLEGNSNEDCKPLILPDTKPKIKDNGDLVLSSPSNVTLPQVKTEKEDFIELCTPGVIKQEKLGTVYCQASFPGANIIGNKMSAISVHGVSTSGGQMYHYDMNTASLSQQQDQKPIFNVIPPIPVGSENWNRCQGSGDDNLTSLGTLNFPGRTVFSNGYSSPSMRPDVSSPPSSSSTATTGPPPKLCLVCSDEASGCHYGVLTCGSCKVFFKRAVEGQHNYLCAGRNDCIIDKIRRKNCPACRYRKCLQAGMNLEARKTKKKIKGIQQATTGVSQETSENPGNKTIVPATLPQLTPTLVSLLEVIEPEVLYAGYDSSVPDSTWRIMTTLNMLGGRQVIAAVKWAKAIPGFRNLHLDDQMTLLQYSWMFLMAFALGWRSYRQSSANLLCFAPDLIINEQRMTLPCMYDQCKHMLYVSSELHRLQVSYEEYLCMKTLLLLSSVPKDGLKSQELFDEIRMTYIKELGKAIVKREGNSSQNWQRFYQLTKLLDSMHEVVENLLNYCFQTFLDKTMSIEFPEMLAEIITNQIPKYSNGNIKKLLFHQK
Method in brief: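 Measures GR pathway activation through a GRE-beta-lactamase reporter stably integrated in HeLa cells, with 18 h compound treatment at 37 C and fluorescence detection using a FRET substrate.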

[20] = biological target: Glucocorticoid receptor (Homo sapiens) (UniProt P04150); test: qHTS assay to identify small molecule antagonists of the glucocorticoid receptor (GR) signaling pathway (AID 720692; active means well fitted inhibition curve with a large enough effect in the signal ratio in the repeat runs, not every such curve was filed as active; the % refers to the signal ratio)
Method in brief: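 Tox21 10K library screened in concentration-response for blockade of dexamethasone (5 nM final)-induced GRE-bla reporter activity in HeLa cells; 18 h treatment, fluorescence read.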
On the % scale 0 is the no-effect control and ±100 the full control effect.

Cc1cc(C)n(CO)n1
inactive: Potency [1] | Potency [2] | Potency [3] | Potency [4] | Potency [5] | Potency [6] | outcome [7] | outcome [8] | Potency [9] | outcome [10] | outcome [11] | Potency [12] | outcome [13] | outcome [14] | outcome [15] | outcome [16] | outcome [17] | outcome [18] | Potency [19] | Potency [20]

O=C(O)c1ccccc1[N+](=O)[O-]
inactive: Potency [1] | Potency [2] | Potency [3] | Potency [4] | Potency [5] | outcome [7] | outcome [8] | Potency [9] | outcome [10] | outcome [11] | Potency [12] | outcome [13] | outcome [14] | outcome [15] | outcome [16] | outcome [17] | outcome [18] | Potency [19] | Potency [20]

CCC(=O)O[C@@H]1C[C@H]2CC[C@]1(C)C2(C)C
inactive: Potency [1] | Potency [2] | Potency [3] | Potency [4] | Potency [5] | Potency [6] | outcome [7] | outcome [8] | Potency [9] | outcome [10] | outcome [11] | Potency [12] | outcome [13] | outcome [14] | outcome [15] | outcome [16] | outcome [17] | outcome [18] | Potency [19] | Potency [20]

C=CCCC
inactive: Potency [1] | Potency [2] | Potency [3] | Potency [4] | Potency [5] | Potency [6] | outcome [7] | outcome [8] | Potency [9] | outcome [10] | outcome [11] | Potency [12] | outcome [13] | outcome [14] | outcome [15] | outcome [16] | outcome [17] | outcome [18] | Potency [19]

CCc1c(C)[nH]c2c1C(=O)C(CN1CCOCC1)CC2 (configuration not stated)
inactive: Potency [1] | Potency [2] | Potency [3] | Potency [4] | Potency [5] | fluorescence, relative to Rose Bengal [7] 0.262% [at 18.6 µM] | fluorescence, % of fluorescein control [8] 0.0551% [at 18.6 µM] | fluorescence, % of triamterene [9] 0.0227% [at 18.6 µM] | fluorescence, % of fluorescent control [10] 0.192% [at 18.6 µM] | fluorescence, % of fluorescein [11] 0.152% [at 18.6 µM] | fluorescence, % of fluorescent control [12] 0.0226% [at 18.6 µM] | activity change [13] 0.141% [at 18.6 µM] | fluorescence, % of fluorescent control [14] 0.113% [at 18.6 µM] | fluorescence, % of Rose Bengal [15] -0.199% [at 18.6 µM] | fluorescence, % of fluorescent control [16] -0.0691% [at 18.6 µM] | fluorescence, % of fluorescein control [17] 0.0022% [at 18.6 µM] | fluorescence, % of fluorescent control [18] 0.0012% [at 18.6 µM]

[O-][n+]1ccc(Cl)cc1
inactive: Potency [1] | Potency [2] | Potency [3] | Potency [4] | Potency [5] | outcome [7] | outcome [8] | Potency [9] | outcome [10] | outcome [11] | Potency [12] | outcome [13] | outcome [14] | outcome [15] | outcome [16] | outcome [17] | outcome [18] | Potency [19] | Potency [20]

O=C(O)CCc1nc2ccccc2[nH]1
inactive: Potency [1] | Potency [2] | Potency [3] | Potency [4] | Potency [5] | Potency [6] | outcome [7] | outcome [8] | Potency [9] | outcome [10] | outcome [11] | Potency [12] | outcome [13] | outcome [14] | outcome [15] | outcome [16] | outcome [17] | outcome [18]
